Laboratory results as given in article PMC7862700, “An all-to-all approach to the identification of sequence-specific readers for epigenetic DNA modifications on cytosine”.

Tests used:
Assay in all cases: DAPPL (digital affinity profiling via proximity ligation, sequencing); 10 mM Tris-HCl pH 7.5, 50 mM NaCl, 1 mM DTT, 4% glycerol, room temperature, 30 min; GST-TFs on glutathione beads, 16-mer random dsDNA library, 0.1% formaldehyde crosslink after washing; high values mean tight binding
FEV = target: T1, FEV (Homo sapiens, UniProt Q99581 1-238); conditions: protein: recombinant; tags: N-terminal GST; dsDNA, one strand shown
T1 sequence: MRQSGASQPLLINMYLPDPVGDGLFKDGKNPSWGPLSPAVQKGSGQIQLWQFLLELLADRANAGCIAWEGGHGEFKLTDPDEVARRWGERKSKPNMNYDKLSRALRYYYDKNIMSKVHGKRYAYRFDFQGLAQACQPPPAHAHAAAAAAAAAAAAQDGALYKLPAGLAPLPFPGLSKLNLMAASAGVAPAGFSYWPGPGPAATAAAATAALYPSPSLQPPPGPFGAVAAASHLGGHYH
Procedure, shortened: (§1)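 After expression in yeast as GST fusions, human transcription factors were bound to glutathione beads, DNA-barcoded and mixed with a tag-only sample. The pools were incubated with 200 nmole of a 16-mer random double-stranded DNA library in Tris/NaCl/DTT/glycerol buffer (30 min, room temperature), washed and crosslinked with 0.1% formaldehyde. Proximity ligation with BsaI/T4 ligase ran for 1 h at 37 °C, before PCR amplification and sequencing on an Illumina NextSeq500. Binding signal is a hexamer's read frequency for a factor divided by its frequency for the tag-only sample.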

ETV5 = ETV5 (Homo sapiens, UniProt P41161 1-510); conditions: protein: recombinant; tags: N-terminal GST; dsDNA, one strand shown
Procedure, shortened: as §1

HSF1 = HSF1 (Homo sapiens, UniProt Q00613 1-529); conditions: protein: recombinant; tags: N-terminal GST; chain copies: 3; dsDNA, one strand shown
Procedure, shortened: as §1

SPIC = target: T2, SPIC (Homo sapiens, UniProt Q8N5J4 1-248); conditions: protein: recombinant; tags: N-terminal GST; dsDNA, one strand shown
T2 sequence: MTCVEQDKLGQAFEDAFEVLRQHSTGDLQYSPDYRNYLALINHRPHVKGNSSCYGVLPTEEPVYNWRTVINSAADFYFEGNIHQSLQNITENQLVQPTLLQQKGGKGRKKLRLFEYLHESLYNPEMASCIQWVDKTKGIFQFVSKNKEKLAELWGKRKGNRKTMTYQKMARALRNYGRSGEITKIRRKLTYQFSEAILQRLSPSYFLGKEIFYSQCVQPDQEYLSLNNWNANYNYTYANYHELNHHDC
Procedure, shortened: as §1

ELF4 = ELF4 (Homo sapiens, UniProt Q99607 1-663); conditions: protein: recombinant; tags: N-terminal GST; dsDNA, one strand shown
Procedure, shortened: as §1

ELK4 = target: T3, ELK4 (Homo sapiens, UniProt P28324-2 1-405); conditions: protein: recombinant; tags: N-terminal GST; dsDNA, one strand shown
T3 sequence: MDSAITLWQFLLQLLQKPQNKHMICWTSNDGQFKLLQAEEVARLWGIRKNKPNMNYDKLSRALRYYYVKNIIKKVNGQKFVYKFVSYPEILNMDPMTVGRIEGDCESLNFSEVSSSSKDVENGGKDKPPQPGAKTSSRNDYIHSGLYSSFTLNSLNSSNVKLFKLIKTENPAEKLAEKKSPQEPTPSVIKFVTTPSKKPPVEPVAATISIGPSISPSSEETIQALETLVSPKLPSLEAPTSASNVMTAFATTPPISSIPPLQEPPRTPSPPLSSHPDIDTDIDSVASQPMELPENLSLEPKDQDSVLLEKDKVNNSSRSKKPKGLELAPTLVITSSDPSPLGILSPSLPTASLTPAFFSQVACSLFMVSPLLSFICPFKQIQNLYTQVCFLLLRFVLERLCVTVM
Procedure, shortened: as §1

ETV2 = target: T4, ETV2 (Homo sapiens, UniProt O00321 1-342); conditions: protein: recombinant; tags: N-terminal GST; dsDNA, one strand shown
T4 sequence: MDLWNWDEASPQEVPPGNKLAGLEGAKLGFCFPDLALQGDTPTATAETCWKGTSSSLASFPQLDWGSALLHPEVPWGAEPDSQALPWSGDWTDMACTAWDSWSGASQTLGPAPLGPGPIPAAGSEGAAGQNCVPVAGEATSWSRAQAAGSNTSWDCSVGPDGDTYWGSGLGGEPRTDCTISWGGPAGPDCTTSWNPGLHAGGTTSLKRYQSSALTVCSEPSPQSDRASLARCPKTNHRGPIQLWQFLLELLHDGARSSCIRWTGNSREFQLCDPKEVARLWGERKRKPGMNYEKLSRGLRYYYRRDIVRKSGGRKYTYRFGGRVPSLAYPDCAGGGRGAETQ
Procedure, shortened: as §1

ELF3 = target: T5, ELF3 (Homo sapiens, UniProt P78545 1-371); conditions: protein: recombinant; tags: N-terminal GST; dsDNA, one strand shown
T5 sequence: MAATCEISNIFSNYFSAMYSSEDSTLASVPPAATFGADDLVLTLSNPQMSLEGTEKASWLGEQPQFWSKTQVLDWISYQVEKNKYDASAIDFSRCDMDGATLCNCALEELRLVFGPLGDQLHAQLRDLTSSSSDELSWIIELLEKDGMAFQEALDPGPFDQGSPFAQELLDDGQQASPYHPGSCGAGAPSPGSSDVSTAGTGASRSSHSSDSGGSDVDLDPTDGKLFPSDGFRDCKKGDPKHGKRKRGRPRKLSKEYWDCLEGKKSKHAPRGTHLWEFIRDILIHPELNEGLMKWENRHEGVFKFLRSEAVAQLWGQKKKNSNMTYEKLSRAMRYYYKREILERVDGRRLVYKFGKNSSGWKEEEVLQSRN
Procedure, shortened: as §1

CRX = CRX (Homo sapiens, UniProt O43186 1-299); conditions: protein: recombinant; tags: N-terminal GST; dsDNA, one strand shown
Procedure, shortened: as §1

ETV1 = ETV1 (Homo sapiens, UniProt P50549 1-477); conditions: protein: recombinant; tags: N-terminal GST; dsDNA, one strand shown
Procedure, shortened: as §1

ERF = target: T6, ERF (Homo sapiens, UniProt P50548 1-548); conditions: protein: recombinant; tags: N-terminal GST; dsDNA, one strand shown
T6 sequence: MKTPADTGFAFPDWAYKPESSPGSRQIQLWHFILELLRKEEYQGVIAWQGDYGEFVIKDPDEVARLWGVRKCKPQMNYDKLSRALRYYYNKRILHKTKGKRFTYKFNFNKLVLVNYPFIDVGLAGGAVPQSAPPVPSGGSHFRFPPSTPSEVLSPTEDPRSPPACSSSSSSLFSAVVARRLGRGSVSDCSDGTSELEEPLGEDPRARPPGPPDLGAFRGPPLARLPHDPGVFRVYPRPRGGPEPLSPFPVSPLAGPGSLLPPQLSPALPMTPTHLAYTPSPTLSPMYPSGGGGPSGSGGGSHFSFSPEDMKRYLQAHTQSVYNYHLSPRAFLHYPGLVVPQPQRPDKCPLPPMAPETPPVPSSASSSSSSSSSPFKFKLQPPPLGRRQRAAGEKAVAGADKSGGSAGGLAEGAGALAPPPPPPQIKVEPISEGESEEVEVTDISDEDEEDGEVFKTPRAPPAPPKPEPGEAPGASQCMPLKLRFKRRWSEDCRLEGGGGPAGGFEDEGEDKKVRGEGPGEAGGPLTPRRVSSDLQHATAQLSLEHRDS
Procedure, shortened: as §1

ETV3L = target: T7, ETV3L (Homo sapiens, UniProt Q6ZN32 1-361); conditions: protein: recombinant; tags: N-terminal GST; dsDNA, one strand shown
T7 sequence: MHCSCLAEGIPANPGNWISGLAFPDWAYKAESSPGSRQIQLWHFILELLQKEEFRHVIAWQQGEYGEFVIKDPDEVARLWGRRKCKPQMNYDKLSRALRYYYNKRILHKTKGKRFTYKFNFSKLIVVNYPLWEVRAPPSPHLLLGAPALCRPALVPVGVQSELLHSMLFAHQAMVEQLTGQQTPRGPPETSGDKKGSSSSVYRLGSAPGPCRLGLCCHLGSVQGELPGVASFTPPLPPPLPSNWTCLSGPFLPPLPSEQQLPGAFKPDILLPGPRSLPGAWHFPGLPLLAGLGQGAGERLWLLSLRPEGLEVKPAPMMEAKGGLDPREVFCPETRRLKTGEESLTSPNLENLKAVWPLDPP
Procedure, shortened: as §1

ETS2 = target: T8, ETS2 (Homo sapiens, UniProt P15036 1-469); conditions: protein: recombinant; tags: N-terminal GST; dsDNA, one strand shown
T8 sequence: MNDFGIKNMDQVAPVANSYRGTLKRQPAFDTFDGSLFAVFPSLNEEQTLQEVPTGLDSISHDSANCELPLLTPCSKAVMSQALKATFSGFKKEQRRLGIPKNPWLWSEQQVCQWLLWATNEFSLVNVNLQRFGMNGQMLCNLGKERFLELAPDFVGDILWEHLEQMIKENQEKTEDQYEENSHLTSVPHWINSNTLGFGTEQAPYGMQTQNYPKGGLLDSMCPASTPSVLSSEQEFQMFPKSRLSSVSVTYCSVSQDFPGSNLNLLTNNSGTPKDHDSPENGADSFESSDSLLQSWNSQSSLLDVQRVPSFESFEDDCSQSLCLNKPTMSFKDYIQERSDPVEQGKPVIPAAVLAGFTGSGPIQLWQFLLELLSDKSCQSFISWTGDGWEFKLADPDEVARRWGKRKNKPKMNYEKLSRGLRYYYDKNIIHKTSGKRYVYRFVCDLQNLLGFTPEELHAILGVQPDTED
Procedure, shortened: as §1

SPDEF = target: T9, SPDEF (Homo sapiens, UniProt O95238 1-335); conditions: protein: recombinant; tags: N-terminal GST; dsDNA, one strand shown
T9 sequence: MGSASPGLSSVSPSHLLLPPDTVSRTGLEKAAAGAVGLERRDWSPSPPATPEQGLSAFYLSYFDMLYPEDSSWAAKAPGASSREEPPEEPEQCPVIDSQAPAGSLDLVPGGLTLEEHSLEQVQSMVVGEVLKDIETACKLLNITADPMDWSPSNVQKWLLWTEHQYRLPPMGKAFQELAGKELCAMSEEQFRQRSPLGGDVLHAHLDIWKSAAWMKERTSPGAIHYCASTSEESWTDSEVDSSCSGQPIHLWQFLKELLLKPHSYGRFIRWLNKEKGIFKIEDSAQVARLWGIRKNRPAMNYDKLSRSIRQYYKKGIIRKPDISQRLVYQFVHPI
Procedure, shortened: as §1

ETV7 = target: T10, ETV7 (Homo sapiens, UniProt Q9Y603 1-341); conditions: protein: recombinant; tags: N-terminal GST; dsDNA, one strand shown
T10 sequence: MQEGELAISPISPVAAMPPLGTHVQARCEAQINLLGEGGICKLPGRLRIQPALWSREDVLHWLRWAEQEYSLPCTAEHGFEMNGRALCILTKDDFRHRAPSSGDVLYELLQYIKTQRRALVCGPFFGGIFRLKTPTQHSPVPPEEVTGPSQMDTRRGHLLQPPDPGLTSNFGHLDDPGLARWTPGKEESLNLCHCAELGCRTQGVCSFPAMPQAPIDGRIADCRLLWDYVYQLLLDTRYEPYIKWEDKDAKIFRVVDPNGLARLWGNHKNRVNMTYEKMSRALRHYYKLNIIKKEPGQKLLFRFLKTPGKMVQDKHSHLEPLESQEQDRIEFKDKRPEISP
Procedure, shortened: as §1

ELF5 = target: T11, ELF5 (Homo sapiens, UniProt Q9UKW6-2 1-255); conditions: protein: recombinant; tags: N-terminal GST; dsDNA, one strand shown
T11 sequence: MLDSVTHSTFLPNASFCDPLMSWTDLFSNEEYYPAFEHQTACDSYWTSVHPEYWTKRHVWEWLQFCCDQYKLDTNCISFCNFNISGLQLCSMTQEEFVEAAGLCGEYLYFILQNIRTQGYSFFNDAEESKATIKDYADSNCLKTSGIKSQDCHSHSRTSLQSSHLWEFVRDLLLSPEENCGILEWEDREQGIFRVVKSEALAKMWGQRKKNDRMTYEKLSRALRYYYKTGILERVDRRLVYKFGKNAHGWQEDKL
Procedure, shortened: as §1

ETV3 = target: T12, ETV3 (Homo sapiens, UniProt P41162-2 1-143); conditions: protein: recombinant; tags: N-terminal GST; dsDNA, one strand shown
T12 sequence: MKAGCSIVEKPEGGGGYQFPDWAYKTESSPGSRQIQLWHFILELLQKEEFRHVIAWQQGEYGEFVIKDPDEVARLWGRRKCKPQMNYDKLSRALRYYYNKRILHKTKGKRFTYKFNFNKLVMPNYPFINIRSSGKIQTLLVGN
Procedure, shortened: as §1

ETV6 = ETV6 (Homo sapiens, UniProt P41212 1-452); conditions: protein: recombinant; tags: N-terminal GST; dsDNA, one strand shown
Procedure, shortened: as §1

Sequence of CRX (O43186 whole entry): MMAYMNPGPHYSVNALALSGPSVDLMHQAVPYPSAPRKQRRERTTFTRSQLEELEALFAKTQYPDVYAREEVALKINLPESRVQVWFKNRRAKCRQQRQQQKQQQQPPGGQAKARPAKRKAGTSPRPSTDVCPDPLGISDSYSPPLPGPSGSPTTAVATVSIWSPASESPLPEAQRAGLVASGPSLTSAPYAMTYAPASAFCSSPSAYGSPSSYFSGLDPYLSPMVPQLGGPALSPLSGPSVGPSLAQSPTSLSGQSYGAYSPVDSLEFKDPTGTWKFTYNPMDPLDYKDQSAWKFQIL
Sequence of ETV1 (P50549 whole entry): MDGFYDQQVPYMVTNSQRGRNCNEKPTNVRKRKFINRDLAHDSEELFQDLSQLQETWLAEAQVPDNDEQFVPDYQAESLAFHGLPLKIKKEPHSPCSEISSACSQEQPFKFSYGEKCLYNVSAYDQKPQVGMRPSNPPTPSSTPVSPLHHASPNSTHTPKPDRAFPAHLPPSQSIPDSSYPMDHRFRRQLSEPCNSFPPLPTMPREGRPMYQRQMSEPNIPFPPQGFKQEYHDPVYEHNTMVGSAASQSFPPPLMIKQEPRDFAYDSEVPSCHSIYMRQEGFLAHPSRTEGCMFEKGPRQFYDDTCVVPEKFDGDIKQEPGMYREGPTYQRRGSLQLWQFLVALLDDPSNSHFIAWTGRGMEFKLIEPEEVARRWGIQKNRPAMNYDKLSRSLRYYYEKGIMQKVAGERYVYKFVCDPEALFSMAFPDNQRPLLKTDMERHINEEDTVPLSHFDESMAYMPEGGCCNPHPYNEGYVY
Sequence of HSF1 (Q00613 whole entry): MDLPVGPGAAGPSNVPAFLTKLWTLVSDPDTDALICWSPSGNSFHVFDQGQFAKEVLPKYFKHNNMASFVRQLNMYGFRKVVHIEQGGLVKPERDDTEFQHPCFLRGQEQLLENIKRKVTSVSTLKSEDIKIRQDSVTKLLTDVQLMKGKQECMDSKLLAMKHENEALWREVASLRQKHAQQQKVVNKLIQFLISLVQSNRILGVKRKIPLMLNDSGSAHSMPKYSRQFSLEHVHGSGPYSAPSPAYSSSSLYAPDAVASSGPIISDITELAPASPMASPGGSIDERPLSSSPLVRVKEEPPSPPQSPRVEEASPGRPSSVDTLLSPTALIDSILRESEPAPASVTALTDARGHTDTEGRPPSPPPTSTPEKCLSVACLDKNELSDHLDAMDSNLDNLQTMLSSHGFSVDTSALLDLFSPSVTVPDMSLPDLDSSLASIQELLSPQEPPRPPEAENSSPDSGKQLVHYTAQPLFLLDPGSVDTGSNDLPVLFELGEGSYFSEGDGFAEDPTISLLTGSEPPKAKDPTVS
Sequence of ETV6 (P41212 whole entry): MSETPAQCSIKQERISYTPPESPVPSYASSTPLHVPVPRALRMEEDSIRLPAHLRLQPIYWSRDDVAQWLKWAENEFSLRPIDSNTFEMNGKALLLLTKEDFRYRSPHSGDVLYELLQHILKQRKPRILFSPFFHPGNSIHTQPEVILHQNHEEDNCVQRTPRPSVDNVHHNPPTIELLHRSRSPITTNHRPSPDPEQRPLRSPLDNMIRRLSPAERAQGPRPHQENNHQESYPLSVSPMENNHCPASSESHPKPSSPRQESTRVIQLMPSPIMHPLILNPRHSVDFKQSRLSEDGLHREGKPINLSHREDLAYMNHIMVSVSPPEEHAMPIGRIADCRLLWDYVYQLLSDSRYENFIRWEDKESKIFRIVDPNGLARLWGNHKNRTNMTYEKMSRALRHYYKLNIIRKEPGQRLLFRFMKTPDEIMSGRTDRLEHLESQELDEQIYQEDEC
Sequence of ETV5 (P41161 whole entry): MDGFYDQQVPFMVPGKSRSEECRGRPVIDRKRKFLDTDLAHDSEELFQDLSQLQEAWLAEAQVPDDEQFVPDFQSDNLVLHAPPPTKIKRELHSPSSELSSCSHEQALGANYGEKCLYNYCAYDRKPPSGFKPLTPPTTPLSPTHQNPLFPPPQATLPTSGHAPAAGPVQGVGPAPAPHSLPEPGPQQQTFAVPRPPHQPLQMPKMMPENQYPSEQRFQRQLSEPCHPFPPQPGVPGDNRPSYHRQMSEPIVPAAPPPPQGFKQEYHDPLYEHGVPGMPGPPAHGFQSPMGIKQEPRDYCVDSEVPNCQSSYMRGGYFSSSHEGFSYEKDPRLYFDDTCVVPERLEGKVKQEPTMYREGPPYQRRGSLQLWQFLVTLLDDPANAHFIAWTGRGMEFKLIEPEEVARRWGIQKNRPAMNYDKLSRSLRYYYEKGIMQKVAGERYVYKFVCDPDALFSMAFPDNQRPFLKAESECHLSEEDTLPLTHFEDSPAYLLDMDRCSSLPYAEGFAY
Sequence of ELF4 (Q99607 whole entry): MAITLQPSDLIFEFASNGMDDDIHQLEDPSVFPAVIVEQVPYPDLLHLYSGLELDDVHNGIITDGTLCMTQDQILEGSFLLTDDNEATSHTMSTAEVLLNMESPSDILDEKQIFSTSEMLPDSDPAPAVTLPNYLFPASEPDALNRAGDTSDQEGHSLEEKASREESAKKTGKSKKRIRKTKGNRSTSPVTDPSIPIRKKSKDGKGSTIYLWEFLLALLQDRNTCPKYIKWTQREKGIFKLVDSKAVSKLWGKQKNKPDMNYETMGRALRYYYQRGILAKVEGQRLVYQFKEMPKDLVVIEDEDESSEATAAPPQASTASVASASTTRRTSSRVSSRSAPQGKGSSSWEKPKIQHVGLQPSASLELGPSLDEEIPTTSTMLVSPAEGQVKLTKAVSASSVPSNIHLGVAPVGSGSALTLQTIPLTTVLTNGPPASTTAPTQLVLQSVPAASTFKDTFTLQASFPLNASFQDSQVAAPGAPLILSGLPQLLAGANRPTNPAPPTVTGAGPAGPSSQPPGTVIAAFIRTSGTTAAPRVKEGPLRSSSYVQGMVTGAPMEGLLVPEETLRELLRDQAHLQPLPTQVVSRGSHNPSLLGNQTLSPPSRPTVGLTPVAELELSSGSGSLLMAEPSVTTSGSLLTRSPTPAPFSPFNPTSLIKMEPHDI

CCTATG was tested, and the binding signal (FEV) was 1.17 fold enrichment (6-mer frequency, TF over GST control), the binding signal (ETV5) was 1.28 fold enrichment (6-mer frequency, TF over GST control) and the binding signal (HSF1) was 1.05 fold enrichment (6-mer frequency, TF over GST control). The binding signal (SPIC) was 1.1 fold enrichment (6-mer frequency, TF over GST control), the binding signal (ELF4) was 1.3 fold enrichment (6-mer frequency, TF over GST control) and the binding signal (ELK4) was 1.35 fold enrichment (6-mer frequency, TF over GST control). The binding signal (ETV2) was 1.25 fold enrichment (6-mer frequency, TF over GST control), the binding signal (ELF3) was 1.52 fold enrichment (6-mer frequency, TF over GST control) and the binding signal (CRX) was 1.02 fold enrichment (6-mer frequency, TF over GST control). The binding signal (ETV1) was 1.24 fold enrichment (6-mer frequency, TF over GST control), the binding signal (ERF) was 1.11 fold enrichment (6-mer frequency, TF over GST control) and the binding signal (ETV3L) was 1.21 fold enrichment (6-mer frequency, TF over GST control). The binding signal (ETS2) was 1.19 fold enrichment (6-mer frequency, TF over GST control), the binding signal (SPDEF) was 1.25 fold enrichment (6-mer frequency, TF over GST control) and the binding signal (ETV7) was 1.27 fold enrichment (6-mer frequency, TF over GST control). For the same sequence, the binding signal (ELF5) was 1.16 fold enrichment (6-mer frequency, TF over GST control), the binding signal (ETV3) was 1.29 fold enrichment (6-mer frequency, TF over GST control) and the binding signal (ETV6) was 1.17 fold enrichment (6-mer frequency, TF over GST control).
